Usually AC50 stands for the concentration giving half of the maximal activity seen.

Test [1] in a line: ATG_E_Box_CIS: Attagene CIS-FACTORIAL HepG2 Assay for human Enhancer Box (E-box) (AID 2282936). The note with it: HepG2 E-box cis-reporter transcription, actives raise or lower the signal. A digest of the protocol: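 Measured 24 h post-dosing in HepG2 cells transfected with multiple cis-regulated reporter units, signal being reporter mRNA induction detected by fluorescent RT-PCR with capillary electrophoresis; gain or loss fitted against DMSO.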

Test [2] can be described thus: ATG_M_61_CIS: Attagene CIS-FACTORIAL HepG2 Assay for M61 Transcription Factor (Internal Marker) (AID 2282937). The note with it: HepG2 Attagene CIS-FACTORIAL M61 internal marker reporter; actives raise or lower the signal. An outline of the steps:
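HepG2 cells transiently transfected with multiplexed cis-promoter reporter units reporting endogenous transcription factor activity, measured 24 h after dosing. Reporter mRNA quantified by RT-PCR and capillary electrophoresis; bidirectional fit against DMSO baseline.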

Test [3] can be described thus: ATG_EGR_CIS: Attagene CIS-FACTORIAL HepG2 Assay for human Early Growth Response 1 (EGR1) (AID 2282938). Particulars: HepG2 Attagene CIS-FACTORIAL EGR reporter mRNA; actives raise or lower the signal. A digest of the protocol: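 HepG2 cells transiently transfected with cis-element-driven multiplexed reporter units, dosed for 24 h. EGR1-element reporter mRNA quantified by RT-PCR, 6-FAM labelling, HpaI digestion and capillary electrophoresis; bidirectional fit versus DMSO.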

Test [4] is described as follows: ATG_M_19_CIS: Attagene CIS-FACTORIAL HepG2 Assay for M19 Transcription Factor (Internal Marker) (AID 2282939). The note with it: HepG2 Attagene CIS-FACTORIAL M19 internal marker reporter; actives raise or lower the signal. A digest of the protocol: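 Readout: fluorescent reporter-transcript fragments by capillary electrophoresis after RT-PCR. Human HepG2 liver cells carried transfected MRTU constructs reporting endogenous transcription-factor activity; exposure 24 h. Gain or loss of signal fitted relative to DMSO.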

Test [5] in a line: ATG_Ets_CIS: Attagene CIS-FACTORIAL HepG2 Assay for human Erythroblast Transformation Specific (ETS) (AID 2282941). The note with it: HepG2 ETS cis-reporter transcription, actives raise or lower the signal. An outline of the steps: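 RT-PCR/capillary electrophoresis fluorescence read-out of reporter mRNA; HepG2 transient multi-reporter transfection; 24 h compound exposure; gain or loss of signal fitted bidirectionally relative to DMSO.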

For test [6], the target named is Hepatocyte nuclear factor 3-beta (Homo sapiens) (UniProt Q9Y261). The test is described as follows: ATG_FoxA2_CIS: Attagene CIS-FACTORIAL HepG2 Assay for human Forkhead box A2 (FOXA2) (AID 2282942). Particulars: HepG2 cis-reporter transcription factor activity, 24 h; actives raise or lower the signal. A digest of the protocol:
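HepG2 transiently transfected with a multiplexed cis-promoter reporter library read endogenous FOXA2 activity. After 24 h compound exposure, reporter mRNA was quantified by RT-PCR, HpaI digestion and capillary electrophoresis. Bidirectional fit against DMSO.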

Test [7] can be described thus: ATG_FoxO_CIS: Attagene CIS-FACTORIAL HepG2 Assay for human Forkhead box O (FoxO) (AID 2282943). The note with it: HepG2 Attagene cis-reporter, FoxO element, mRNA; actives raise or lower the signal. An outline of the steps: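 HepG2 cells transiently transfected with cis-promoter-driven multiple reporter transcription units; 24 h after chemical dosing, reporter mRNA quantified by RT-PCR, fluorescent primer extension, HpaI digestion and capillary electrophoresis. Bidirectional fitting versus DMSO baseline.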

Test [8] can be described thus: ATG_GATA_CIS: Attagene CIS-FACTORIAL HepG2 Assay for human GATA Binding Protein (AID 2282944). Particulars: HepG2 GATA cis-element reporter, Attagene multiplex mRNA; actives raise or lower the signal. A digest of the protocol:
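Read-out: fluorescent reporter mRNA fragments resolved by capillary electrophoresis after RT-PCR. Human liver HepG2 cells carried transiently transfected cis-regulated reporter constructs; chemicals incubated 24 h; gain or loss of signal fitted relative to DMSO.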

Test [9] can be described thus: ATG_GLI_CIS: Attagene CIS-FACTORIAL HepG2 Assay for human Zinc Finger Protein GLI1 (AID 2282945). Particulars: HepG2, Attagene cis-factorial reporter mRNA, GLI element; actives raise or lower the signal. An outline of the steps:
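HepG2 cells transiently transfected with cis-promoter multiplexed reporter units report endogenous transcription factor activity. After 24 h chemical exposure, reporter mRNA was quantified by RT-PCR, 6-FAM labelling, HpaI digestion and capillary electrophoresis, with bidirectional fitting against DMSO.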

Test [10] in a line: ATG_GRE_CIS: Attagene CIS-FACTORIAL HepG2 Assay for human Glucocorticoid Response Elements (GRE) (AID 2282947). Particulars: HepG2 GRE cis-reporter, Attagene multiplex mRNA; actives raise or lower the signal. A digest of the protocol:
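HepG2, transient cis-reporter transfection, 24 h. Reporter mRNA: RT-PCR then CE, fluorescence. Fit both directions vs DMSO.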

A short description of test [11]: ATG_ISRE_CIS: Attagene CIS-FACTORIAL HepG2 Assay for human Interferon Regulatory Factor 1 (IRF1) binding to an Interferon-Stimulated Response Element (ISRE) (AID 2282948). Particulars: HepG2 ISRE cis-reporter (Attagene), mRNA transcription readout; actives raise or lower the signal. An outline of the steps: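 Read-out: fluorescent RT-PCR products resolved by capillary electrophoresis, reporting endogenous transcription factor activity via ISRE-driven reporter mRNA in transfected HepG2 cells dosed for 24 h; gain or loss fitted relative to DMSO.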

The nature of test [12]: ATG_M_32_CIS: Attagene CIS-FACTORIAL HepG2 Assay for M32 Transcription Factor (Internal Marker) (AID 2282949).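 Further: background control marker of the multiplexed CIS panel rather than a real target.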 Particulars: HepG2 Attagene cis-factorial M32 reporter, mRNA; actives raise or lower the signal. A digest of the protocol:
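Using DMSO as baseline, bidirectional curve fits were applied to reporter mRNA signals. These came from transiently transfected HepG2 cells exposed for 24 h, with RNA analysed by RT-PCR, FAM primer extension, HpaI digestion and CE.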

A short description of test [13]: ATG_M_06_CIS: Attagene CIS-FACTORIAL HepG2 Assay for M06 Transcription Factor (Internal Marker) (AID 2282950). Particulars: HepG2 Attagene CIS-FACTORIAL M06 internal marker reporter; actives raise or lower the signal. A digest of the protocol:
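Terse: HepG2, transient MRTU transfection (FuGene 6), 24 h dosing; total RNA, oligo(dT) RT, PCR, FAM label, HpaI cut, capillary electrophoresis; bidirectional fit vs DMSO baseline; background-control endpoint.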

Test [14] has as its target Hypoxia-inducible factor 1-alpha (Homo sapiens) (UniProt Q16665). The test is described as follows: ATG_HIF1a_CIS: Attagene CIS-FACTORIAL HepG2 Assay for human Hypoxia Inducible Factor 1 (HIF1A) (AID 2282951). The note with it: HepG2 Attagene cis-factorial HIF1a reporter transcription; actives raise or lower the signal. A digest of the protocol:
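HepG2 cells transiently transfected with multiple cis-regulated reporter transcription units measure endogenous transcription factor activity. After 24 h exposure, reporter mRNA is quantified by RT-PCR with 6-FAM labelling, HpaI digestion and capillary electrophoresis. Bidirectional fitting against DMSO.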

In test [15] the target is Hepatocyte nuclear factor 6 (Homo sapiens) (UniProt Q9UBC0). As to the kind of experiment: ATG_HNF6_CIS: Attagene CIS-FACTORIAL HepG2 Assay for human Hepatocyte Nuclear Factor 6 (HNF6) (AID 2282952). The note with it: HepG2 Attagene cis-factorial HNF6 reporter transcription; actives raise or lower the signal. A digest of the protocol: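 Twenty-four-hour chemical treatment of reporter-transfected HepG2 cells precedes RNA isolation, DNase-treated reverse transcription and PCR of reporter sequences. Labelled fragments are sized by capillary electrophoresis and fitted bidirectionally versus DMSO.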
Hepatocyte nuclear factor 6 (Homo sapiens), sequence (Q9UBC0 whole entry, looked up, the tested form may be a part): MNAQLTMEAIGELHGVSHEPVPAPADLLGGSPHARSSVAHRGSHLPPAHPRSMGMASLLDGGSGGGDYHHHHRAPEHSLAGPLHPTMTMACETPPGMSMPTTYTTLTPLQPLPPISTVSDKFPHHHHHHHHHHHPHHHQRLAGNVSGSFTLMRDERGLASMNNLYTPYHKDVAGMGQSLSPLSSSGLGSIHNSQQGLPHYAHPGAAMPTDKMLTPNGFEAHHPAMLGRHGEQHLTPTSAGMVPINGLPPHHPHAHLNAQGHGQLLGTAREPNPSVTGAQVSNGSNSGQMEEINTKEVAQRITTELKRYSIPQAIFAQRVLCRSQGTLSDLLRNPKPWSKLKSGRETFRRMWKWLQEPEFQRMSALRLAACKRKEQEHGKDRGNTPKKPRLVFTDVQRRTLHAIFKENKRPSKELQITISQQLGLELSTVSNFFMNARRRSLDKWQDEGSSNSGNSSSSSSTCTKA

Test [16] deals with Heat shock factor protein 1 (Homo sapiens) (UniProt Q00613). The test is described as follows: ATG_HSE_CIS: Attagene CIS-FACTORIAL HepG2 Assay for human Heat Shock Transcription Factor 1 (HSE) (AID 2282953). Particulars: HepG2 HSE cis-reporter, Attagene RNA transcription; actives raise or lower the signal. An outline of the steps:
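Read-out: fluorescence of reporter-specific RT-PCR fragments separated by capillary electrophoresis. HepG2 carrying transfected cis-element reporter units; 24 h dosing; activity fitted in both directions relative to DMSO baseline.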

Test [17] is described as follows: ATG_MRE_CIS: Attagene CIS-FACTORIAL HepG2 Assay for human Metal Responsive Element (MRE) (AID 2282954). Particulars: HepG2 MRE cis-reporter transcription, Attagene multiplex; actives raise or lower the signal. An outline of the steps: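 Readout: capillary electrophoresis of 6-FAM-labelled, HpaI-digested RT-PCR reporter products. System: HepG2 cells carrying transient multiplexed cis reporters, dosed 24 h. Analysis: bidirectional fit, DMSO baseline.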

A short description of test [18]: ATG_PBREM_CIS: Attagene CIS-FACTORIAL HepG2 Assay for human Phenobarbital-responsive Enhancer Module (PBREM) (AID 2282955). Particulars: HepG2 PBREM cis-reporter, Attagene multiplexed transcription; actives raise or lower the signal. An outline of the steps: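 HepG2 cells transiently transfected with multiple cis-regulated reporter units measure endogenous transcription factor activity; 24 h compound exposure. Reporter mRNA quantified by RT-PCR, fluorescent labelling, HpaI digestion and capillary electrophoresis; bidirectional fit versus DMSO.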

In test [19] the target is Bile acid receptor (Homo sapiens) (UniProt Q96RI1). As to the kind of experiment: ATG_IR1_CIS: Attagene CIS-FACTORIAL HepG2 Assay for human Nuclear Receptor Subfamily 1 Group H Member 4 (NR1H4), IR1 submotif (AID 2282946). Particulars: IR1 reporter transcription, actives raise or lower the signal. An outline of the steps:
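Readout: reporter transcript levels by RT-PCR with fluorescent capillary electrophoresis, from HepG2 cells transiently transfected with multiplexed cis-regulated reporters and dosed 24 h. Gain- or loss-of-signal fitted versus DMSO negative control.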

A short description of test [20]: ATG_ERE_CIS: Attagene CIS-FACTORIAL HepG2 Assay for Estrogen Response Element (ERE) (AID 2282940). Particulars: HepG2 ERE cis-reporter, Attagene RNA transcript; actives raise or lower the signal. A digest of the protocol: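 Readout: reporter mRNA induction by RT-PCR, FAM-labelled primer extension, HpaI digestion and capillary electrophoresis, 24 h after dosing transfected HepG2 cells. Endogenous transcription factors act on cis-element-regulated reporters. Gain or loss fitted against DMSO.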

SMILES strings stand for the structures. Activity calls are given as the source filed them. How the source made its calls: active means hit-call score of the fitted dose curve at least 0.9, where 1 is the maximum; inactive means score below 0.9.

Hepatocyte nuclear factor 3-beta (Homo sapiens), sequence (Q9Y261 whole entry, looked up): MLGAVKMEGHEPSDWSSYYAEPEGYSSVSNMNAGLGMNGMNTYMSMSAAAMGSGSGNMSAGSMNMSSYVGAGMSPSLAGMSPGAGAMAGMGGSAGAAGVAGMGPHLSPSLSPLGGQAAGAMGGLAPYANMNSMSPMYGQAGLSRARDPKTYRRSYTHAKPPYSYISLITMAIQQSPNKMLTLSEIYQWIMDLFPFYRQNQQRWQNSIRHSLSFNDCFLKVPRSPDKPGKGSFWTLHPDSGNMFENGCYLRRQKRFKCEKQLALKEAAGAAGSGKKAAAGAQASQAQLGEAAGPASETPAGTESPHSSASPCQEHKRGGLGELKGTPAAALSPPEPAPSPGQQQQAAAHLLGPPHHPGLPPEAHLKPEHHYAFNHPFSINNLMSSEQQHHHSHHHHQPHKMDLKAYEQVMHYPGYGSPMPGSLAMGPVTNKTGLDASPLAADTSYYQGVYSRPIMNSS
Bile acid receptor (Homo sapiens), sequence (Q96RI1 whole entry, looked up): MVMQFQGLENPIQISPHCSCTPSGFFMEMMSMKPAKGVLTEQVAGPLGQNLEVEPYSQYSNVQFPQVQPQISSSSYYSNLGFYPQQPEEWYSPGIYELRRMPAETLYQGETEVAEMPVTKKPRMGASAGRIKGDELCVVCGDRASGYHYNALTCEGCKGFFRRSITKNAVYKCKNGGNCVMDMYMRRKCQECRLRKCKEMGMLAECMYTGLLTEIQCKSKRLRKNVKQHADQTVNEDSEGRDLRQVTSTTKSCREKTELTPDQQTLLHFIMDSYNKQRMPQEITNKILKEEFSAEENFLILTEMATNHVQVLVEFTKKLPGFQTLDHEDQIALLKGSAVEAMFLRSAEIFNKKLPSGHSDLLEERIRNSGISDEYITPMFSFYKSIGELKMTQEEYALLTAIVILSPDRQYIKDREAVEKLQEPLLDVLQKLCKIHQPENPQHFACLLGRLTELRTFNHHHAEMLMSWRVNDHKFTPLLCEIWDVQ
Hypoxia-inducible factor 1-alpha (Homo sapiens), sequence (Q16665 whole entry, looked up): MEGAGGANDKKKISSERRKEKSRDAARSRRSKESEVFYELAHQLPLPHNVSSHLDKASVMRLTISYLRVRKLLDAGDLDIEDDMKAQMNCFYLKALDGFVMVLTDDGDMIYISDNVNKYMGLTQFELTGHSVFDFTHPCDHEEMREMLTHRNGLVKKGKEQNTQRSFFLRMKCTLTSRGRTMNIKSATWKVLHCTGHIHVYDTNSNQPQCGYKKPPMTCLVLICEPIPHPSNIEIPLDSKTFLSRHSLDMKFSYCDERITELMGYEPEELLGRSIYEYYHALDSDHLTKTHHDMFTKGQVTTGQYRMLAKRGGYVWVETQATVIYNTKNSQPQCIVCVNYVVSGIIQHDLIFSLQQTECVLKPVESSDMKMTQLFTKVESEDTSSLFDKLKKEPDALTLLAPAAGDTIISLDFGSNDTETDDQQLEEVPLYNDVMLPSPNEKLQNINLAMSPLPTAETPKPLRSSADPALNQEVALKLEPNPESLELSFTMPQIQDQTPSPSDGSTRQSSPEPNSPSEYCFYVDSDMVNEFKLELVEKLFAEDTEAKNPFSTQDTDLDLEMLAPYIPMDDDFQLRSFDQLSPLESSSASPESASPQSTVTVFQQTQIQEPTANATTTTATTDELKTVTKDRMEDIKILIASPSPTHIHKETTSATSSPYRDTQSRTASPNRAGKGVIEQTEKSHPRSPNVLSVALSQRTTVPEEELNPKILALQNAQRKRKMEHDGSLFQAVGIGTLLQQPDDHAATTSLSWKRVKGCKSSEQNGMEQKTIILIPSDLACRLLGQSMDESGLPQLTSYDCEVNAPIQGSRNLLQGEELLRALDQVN
Heat shock factor protein 1 (Homo sapiens), sequence (Q00613 whole entry, looked up, the tested form may be a part): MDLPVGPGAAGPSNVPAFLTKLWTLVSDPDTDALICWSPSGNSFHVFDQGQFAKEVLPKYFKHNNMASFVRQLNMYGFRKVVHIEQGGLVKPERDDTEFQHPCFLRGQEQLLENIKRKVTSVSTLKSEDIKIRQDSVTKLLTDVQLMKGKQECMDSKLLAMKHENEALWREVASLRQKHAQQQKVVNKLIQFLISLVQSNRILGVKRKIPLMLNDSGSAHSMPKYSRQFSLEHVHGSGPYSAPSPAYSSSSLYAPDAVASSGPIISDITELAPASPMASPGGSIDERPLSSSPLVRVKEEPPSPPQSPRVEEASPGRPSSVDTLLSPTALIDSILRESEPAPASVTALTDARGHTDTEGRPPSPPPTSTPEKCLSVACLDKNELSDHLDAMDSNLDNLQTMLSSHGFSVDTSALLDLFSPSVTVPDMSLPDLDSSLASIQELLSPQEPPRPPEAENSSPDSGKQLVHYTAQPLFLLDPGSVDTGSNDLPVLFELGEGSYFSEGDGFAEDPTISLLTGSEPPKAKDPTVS

In the case of `CC(C)(O)c1ccc(CNC(=O)c2cccnc2Oc2ccc(F)cc2)cc1`, the result in test [1], in test [2], in test [3], in test [4], in test [5] and in test [6] was inactive. The result in test [7], in test [8], in [9], in [10], in test [11] and in test [12] was inactive. The molecule was classed as inactive in test [13], in test [14], in test [15], in [16], in [17] and in test [18].

For the molecule `CC(COCC(C)OC(=O)c1ccccc1)OC(=O)c1ccccc1` (centres undefined), the outcome in [1], in test [2], in [3], in test [4], in test [5] and in test [6] was inactive. Besides, the outcome in [7], in test [8], in [9], in test [19], in test [10] and in [11] was inactive. Moreover, the outcome in test [12], in test [13], in test [14], in test [15], in test [16] and in test [17] was inactive. In addition, the result in test [18] was inactive.

Regarding `CO[C@@H]1COCC[C@@H]1N[C@@H]1CC[C@@](C(=O)N2CCc3ncc(C(F)(F)F)cc3C2)(C(C)C)C1`, the outcome in test [1], in test [2], in [3], in test [4], in test [5] and in [6] was inactive. The molecule was called inactive in test [7], in test [8], in test [9], in [10], in [11] and in [12]. Moreover, the result in test [13], in [14], in [15], in test [16], in test [17] and in test [18] was inactive.

For `CCCCCCCC(=O)OC`, the outcome in test [1], in test [2], in test [3], in test [4], in [20] and in test [5] was inactive. The molecule was called inactive in test [6], in test [7], in test [8], in test [11], in test [12] and in test [13]. Besides, the call in test [15], in [16], in test [17] and in [18] was inactive. In [14], the concentration at half-maximal activity (AC50) was 68.3 µM (active).

For `CCOCCOCCO`, the outcome in test [1], in [2], in [3], in [4], in [5] and in test [6] was inactive. The outcome in test [7], in test [8], in [9], in test [11], in test [12] and in test [13] was inactive. The molecule was called inactive in [14], in [15], in test [16] and in [17].

For `COC(=O)CCCC(=O)OC`, the result in test [1], in [2], in [3], in [4], in [5] and in [6] was inactive. The molecule was called inactive in test [7], in test [8], in test [9], in [19], in test [10] and in [11]. Also, the molecule was classed as inactive in test [12], in test [13], in [14], in test [15], in test [16] and in [17]. Also, the outcome in [18] was inactive.

Regarding `Cc1cn([C@H]2C=C[C@@H](CO)O2)c(=O)[nH]c1=O`, the outcome in [1], in test [2], in test [3], in [4], in test [5] and in test [6] was inactive. Moreover, the call in [7], in [8], in [9], in test [19], in [11] and in test [12] was inactive. The result in test [13], in test [15], in test [16], in test [17] and in [18] was inactive.

Values taken from PubChem BioAssay (EPA / NIEHS).
